# Article PMC7862700, “An all-to-all approach to the identification of sequence-specific readers for epigenetic DNA modifications on cytosine”
# Experiments:
# Experiment in all cases: DAPPL (digital affinity profiling via proximity ligation, sequencing); 10 mM Tris-HCl pH 7.5, 50 mM NaCl, 1 mM DTT, 4% glycerol, room temperature, 30 min; GST-TFs on glutathione beads, 16-mer random dsDNA library, 0.1% formaldehyde crosslink after washing; high values mean tight binding
# FLI1 = target: T1, FLI1 (Homo sapiens, UniProt Q01543 1-452); settings: protein: recombinant; tags: N-terminal GST; dsDNA, one strand shown
# T1 sequence: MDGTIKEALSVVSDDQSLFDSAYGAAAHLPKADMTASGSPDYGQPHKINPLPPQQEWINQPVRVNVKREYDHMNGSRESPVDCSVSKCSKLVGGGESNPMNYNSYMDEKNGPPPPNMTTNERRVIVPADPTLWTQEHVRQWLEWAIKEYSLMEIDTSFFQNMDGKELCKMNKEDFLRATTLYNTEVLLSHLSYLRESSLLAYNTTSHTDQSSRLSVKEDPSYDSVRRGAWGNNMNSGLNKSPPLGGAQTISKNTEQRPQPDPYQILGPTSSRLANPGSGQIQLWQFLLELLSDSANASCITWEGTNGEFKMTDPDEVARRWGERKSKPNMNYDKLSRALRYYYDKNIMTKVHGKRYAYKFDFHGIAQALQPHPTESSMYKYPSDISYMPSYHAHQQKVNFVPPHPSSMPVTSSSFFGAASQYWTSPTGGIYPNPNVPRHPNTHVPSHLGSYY
# Procedure, shortened: (§1)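 A tag-only sample was pooled with DNA-barcoded human transcription factors that had been expressed in yeast as GST fusions and captured on glutathione beads. The pools were incubated for 30 min at room temperature with 200 nmole of a random double-stranded 16-mer DNA library in Tris/NaCl/DTT/glycerol buffer, then washed, crosslinked with 0.1% formaldehyde, proximity-ligated (BsaI/T4 ligase, 1 h, 37 °C), PCR-amplified and sequenced on an Illumina NextSeq500. Binding signal is each hexamer's read frequency for a factor divided by its frequency for the tag-only sample.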
# ELK1 = target: T2, ELK1 (Homo sapiens, UniProt P19419 1-428); settings: protein: recombinant; tags: N-terminal GST; dsDNA, one strand shown
# T2 sequence: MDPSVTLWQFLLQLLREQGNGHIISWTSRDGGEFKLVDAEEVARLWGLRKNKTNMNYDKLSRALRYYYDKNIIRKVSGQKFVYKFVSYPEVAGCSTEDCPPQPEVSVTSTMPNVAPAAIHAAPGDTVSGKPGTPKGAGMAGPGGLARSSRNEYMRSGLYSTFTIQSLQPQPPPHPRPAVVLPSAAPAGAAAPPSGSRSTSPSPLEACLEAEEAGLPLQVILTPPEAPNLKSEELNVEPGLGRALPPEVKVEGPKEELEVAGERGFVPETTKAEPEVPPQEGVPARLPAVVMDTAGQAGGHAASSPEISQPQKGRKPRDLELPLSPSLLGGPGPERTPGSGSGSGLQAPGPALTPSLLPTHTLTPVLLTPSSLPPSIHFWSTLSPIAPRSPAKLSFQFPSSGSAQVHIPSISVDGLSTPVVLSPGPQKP
# Procedure, shortened: as §1
# GABPA = target: T3, GABPA (Homo sapiens, UniProt Q06546 1-454); settings: protein: recombinant; tags: N-terminal GST; dsDNA, one strand shown
# T3 sequence: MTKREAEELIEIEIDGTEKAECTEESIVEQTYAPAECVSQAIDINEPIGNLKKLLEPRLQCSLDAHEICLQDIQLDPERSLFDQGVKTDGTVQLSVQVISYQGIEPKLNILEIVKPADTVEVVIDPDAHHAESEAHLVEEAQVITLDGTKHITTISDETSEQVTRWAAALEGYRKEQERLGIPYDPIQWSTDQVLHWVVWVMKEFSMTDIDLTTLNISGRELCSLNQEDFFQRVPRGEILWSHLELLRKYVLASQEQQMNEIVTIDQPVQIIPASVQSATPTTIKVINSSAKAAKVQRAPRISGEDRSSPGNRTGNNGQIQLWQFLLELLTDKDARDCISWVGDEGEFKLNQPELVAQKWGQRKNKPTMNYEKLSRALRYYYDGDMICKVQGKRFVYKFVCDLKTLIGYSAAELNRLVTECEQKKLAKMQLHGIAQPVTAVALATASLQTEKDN
# Procedure, shortened: as §1
# ERG = target: T4, ERG (Homo sapiens, UniProt P11308 1-479); settings: protein: recombinant; tags: N-terminal GST; dsDNA, one strand shown
# T4 sequence: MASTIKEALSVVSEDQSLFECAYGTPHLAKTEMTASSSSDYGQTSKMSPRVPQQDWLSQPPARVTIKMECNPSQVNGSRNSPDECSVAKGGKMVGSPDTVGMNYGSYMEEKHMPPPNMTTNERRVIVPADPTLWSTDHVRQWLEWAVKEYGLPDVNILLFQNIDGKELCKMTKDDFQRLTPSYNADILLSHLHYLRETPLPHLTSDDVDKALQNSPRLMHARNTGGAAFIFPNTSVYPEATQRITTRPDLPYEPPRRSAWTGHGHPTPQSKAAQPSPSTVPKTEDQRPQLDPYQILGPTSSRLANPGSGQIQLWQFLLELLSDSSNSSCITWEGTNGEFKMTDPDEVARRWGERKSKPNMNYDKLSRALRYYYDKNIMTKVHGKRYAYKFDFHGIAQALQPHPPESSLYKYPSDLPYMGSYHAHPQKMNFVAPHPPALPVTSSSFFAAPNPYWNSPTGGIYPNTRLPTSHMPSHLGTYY
# Procedure, shortened: as §1
# ELF1 = ELF1 (Homo sapiens, UniProt P32519 1-619); settings: protein: recombinant; tags: N-terminal GST; dsDNA, one strand shown
# Chain of ELF1 (P32519 whole entry): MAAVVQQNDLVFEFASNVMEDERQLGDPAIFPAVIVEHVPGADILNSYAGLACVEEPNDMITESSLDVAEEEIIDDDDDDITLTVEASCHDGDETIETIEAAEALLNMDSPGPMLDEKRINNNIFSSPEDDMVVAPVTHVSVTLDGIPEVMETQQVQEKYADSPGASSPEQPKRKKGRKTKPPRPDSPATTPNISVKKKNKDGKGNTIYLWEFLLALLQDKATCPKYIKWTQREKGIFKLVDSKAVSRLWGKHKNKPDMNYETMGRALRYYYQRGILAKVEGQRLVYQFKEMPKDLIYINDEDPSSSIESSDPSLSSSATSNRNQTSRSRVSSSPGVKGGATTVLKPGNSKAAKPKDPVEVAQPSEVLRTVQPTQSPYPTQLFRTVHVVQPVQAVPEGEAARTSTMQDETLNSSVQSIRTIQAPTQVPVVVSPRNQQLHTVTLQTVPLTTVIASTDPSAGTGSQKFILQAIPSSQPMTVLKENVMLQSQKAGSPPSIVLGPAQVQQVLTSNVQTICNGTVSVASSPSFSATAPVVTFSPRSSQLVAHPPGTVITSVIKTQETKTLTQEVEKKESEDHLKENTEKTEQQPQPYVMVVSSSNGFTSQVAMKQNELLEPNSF
# Procedure, shortened: as §1
# EHF = target: T5, EHF (Homo sapiens, UniProt Q9NZC4 1-300); settings: protein: recombinant; tags: N-terminal GST; dsDNA, one strand shown
# T5 sequence: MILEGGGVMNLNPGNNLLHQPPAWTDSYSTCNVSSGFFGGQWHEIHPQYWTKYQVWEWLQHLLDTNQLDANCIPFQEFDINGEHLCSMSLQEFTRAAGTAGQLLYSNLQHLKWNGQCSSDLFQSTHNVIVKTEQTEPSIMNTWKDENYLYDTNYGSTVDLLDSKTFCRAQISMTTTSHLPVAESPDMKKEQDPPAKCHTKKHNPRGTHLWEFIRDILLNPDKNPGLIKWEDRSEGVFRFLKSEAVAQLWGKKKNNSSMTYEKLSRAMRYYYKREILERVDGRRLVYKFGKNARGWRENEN
# Procedure, shortened: as §1
# SPI1 = SPI1 (Homo sapiens, UniProt P17947 1-270); settings: protein: recombinant; tags: N-terminal GST; dsDNA, one strand shown
# Procedure, shortened: as §1
# SPIB = SPIB (Homo sapiens, UniProt Q01892 1-262); settings: protein: recombinant; tags: N-terminal GST; dsDNA, one strand shown
# Chain of SPIB (Q01892 whole entry): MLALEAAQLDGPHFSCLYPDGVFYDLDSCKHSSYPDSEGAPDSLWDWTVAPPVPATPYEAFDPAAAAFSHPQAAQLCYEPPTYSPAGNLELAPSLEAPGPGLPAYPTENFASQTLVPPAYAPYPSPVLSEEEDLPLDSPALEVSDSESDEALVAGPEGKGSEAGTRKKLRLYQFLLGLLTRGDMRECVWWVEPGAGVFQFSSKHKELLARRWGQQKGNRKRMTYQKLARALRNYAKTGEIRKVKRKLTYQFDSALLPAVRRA
# Procedure, shortened: as §1
# ELK3 = target: T6, ELK3 (Homo sapiens, UniProt P41970 1-407); settings: protein: recombinant; tags: N-terminal GST; dsDNA, one strand shown
# T6 sequence: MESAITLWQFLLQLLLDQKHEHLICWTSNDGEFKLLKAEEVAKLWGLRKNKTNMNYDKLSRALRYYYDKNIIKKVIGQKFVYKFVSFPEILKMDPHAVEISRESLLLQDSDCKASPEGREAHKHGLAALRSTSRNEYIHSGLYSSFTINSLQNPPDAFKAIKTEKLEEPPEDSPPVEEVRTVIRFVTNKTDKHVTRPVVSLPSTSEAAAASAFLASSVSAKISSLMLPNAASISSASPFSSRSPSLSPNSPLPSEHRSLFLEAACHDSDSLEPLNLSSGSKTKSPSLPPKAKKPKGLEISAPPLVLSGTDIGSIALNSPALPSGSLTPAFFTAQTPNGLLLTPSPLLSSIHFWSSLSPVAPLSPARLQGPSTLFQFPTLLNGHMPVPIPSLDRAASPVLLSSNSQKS
# Procedure, shortened: as §1
# FEV = target: T7, FEV (Homo sapiens, UniProt Q99581 1-238); settings: protein: recombinant; tags: N-terminal GST; dsDNA, one strand shown
# T7 sequence: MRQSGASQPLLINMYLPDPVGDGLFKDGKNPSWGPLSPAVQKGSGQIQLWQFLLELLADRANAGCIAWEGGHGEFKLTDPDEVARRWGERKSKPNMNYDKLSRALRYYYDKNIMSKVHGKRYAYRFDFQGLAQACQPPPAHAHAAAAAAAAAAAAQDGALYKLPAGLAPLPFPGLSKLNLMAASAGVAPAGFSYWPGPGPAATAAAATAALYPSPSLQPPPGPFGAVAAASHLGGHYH
# Procedure, shortened: as §1
# ETV5 = ETV5 (Homo sapiens, UniProt P41161 1-510); settings: protein: recombinant; tags: N-terminal GST; dsDNA, one strand shown
# Chain of ETV5 (P41161 whole entry): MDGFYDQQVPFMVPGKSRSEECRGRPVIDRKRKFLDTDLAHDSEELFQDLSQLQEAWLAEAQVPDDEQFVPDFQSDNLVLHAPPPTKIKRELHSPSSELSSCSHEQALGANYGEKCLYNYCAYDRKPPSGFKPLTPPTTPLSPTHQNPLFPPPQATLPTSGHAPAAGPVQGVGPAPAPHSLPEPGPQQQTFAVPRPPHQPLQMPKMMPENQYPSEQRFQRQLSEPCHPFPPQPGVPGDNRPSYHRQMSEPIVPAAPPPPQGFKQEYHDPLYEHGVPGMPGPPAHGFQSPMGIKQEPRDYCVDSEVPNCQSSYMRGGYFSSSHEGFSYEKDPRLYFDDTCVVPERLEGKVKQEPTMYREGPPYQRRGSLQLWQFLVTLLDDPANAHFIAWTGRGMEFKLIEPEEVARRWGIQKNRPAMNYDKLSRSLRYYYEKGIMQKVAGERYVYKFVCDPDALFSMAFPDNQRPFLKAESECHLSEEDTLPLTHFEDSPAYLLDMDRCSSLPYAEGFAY
# Procedure, shortened: as §1
# HSF1 = HSF1 (Homo sapiens, UniProt Q00613 1-529); settings: protein: recombinant; tags: N-terminal GST; chain copies: 3; dsDNA, one strand shown
# Chain of HSF1 (Q00613 whole entry): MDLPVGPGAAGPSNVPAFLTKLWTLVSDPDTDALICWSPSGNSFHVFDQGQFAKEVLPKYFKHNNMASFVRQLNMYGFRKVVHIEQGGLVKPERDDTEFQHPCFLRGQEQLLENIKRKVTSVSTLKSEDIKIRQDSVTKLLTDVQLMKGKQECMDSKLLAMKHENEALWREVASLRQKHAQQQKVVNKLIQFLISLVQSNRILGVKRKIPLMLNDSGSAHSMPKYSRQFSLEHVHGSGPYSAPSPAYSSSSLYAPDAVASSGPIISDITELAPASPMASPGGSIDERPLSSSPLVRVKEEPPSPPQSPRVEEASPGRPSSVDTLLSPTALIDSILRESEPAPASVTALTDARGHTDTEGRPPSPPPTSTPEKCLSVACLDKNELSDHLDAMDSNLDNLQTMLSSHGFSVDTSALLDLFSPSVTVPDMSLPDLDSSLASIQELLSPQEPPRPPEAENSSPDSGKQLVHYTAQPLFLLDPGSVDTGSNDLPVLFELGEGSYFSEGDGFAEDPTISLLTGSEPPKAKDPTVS
# Procedure, shortened: as §1
# SPIC = target: T8, SPIC (Homo sapiens, UniProt Q8N5J4 1-248); settings: protein: recombinant; tags: N-terminal GST; dsDNA, one strand shown
# T8 sequence: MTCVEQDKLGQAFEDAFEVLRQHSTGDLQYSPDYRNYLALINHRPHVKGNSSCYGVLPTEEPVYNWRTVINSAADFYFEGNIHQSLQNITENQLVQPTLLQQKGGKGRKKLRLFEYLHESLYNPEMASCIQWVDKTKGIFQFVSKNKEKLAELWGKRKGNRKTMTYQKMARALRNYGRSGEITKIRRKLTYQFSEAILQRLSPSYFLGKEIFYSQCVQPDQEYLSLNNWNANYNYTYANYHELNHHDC
# Procedure, shortened: as §1
# ELF4 = ELF4 (Homo sapiens, UniProt Q99607 1-663); settings: protein: recombinant; tags: N-terminal GST; dsDNA, one strand shown
# Chain of ELF4 (Q99607 whole entry): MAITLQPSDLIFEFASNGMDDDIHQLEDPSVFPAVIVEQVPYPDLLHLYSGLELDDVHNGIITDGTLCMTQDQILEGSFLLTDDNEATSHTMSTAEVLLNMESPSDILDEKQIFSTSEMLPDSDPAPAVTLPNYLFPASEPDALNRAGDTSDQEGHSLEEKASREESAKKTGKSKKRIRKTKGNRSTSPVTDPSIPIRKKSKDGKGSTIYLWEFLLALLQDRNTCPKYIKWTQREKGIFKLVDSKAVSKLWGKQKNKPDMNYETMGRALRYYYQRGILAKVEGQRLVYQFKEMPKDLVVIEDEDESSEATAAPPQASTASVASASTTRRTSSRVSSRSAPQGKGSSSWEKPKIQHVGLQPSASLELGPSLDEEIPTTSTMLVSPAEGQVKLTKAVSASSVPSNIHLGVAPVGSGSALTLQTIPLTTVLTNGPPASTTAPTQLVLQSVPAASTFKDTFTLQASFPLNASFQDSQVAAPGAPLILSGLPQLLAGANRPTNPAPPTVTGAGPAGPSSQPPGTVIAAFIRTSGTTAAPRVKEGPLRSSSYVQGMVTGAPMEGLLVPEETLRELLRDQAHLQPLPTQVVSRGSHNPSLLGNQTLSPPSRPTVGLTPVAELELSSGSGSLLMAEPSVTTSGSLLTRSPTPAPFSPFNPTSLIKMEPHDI
# Procedure, shortened: as §1
# ELK4 = target: T9, ELK4 (Homo sapiens, UniProt P28324-2 1-405); settings: protein: recombinant; tags: N-terminal GST; dsDNA, one strand shown
# T9 sequence: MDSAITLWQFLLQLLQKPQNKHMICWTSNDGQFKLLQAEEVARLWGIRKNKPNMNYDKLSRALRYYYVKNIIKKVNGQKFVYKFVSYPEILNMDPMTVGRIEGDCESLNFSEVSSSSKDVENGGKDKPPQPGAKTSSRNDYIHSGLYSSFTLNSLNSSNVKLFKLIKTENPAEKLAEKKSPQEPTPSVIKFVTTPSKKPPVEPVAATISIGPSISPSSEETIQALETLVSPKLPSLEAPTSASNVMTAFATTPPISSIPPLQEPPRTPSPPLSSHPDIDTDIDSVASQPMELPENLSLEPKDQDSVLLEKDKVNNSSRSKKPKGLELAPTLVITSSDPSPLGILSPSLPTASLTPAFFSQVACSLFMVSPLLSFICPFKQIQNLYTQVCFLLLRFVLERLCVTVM
# Procedure, shortened: as §1
# ETV2 = target: T10, ETV2 (Homo sapiens, UniProt O00321 1-342); settings: protein: recombinant; tags: N-terminal GST; dsDNA, one strand shown
# T10 sequence: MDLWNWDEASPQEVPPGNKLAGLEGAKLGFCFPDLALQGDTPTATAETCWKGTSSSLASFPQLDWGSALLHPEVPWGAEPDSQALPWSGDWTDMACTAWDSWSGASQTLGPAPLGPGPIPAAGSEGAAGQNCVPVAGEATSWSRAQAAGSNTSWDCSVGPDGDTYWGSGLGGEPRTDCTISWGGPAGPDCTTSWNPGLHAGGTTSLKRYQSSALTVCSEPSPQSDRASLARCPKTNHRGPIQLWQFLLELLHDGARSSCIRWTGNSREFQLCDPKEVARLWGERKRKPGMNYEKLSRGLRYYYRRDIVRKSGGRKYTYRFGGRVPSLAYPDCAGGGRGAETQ
# Procedure, shortened: as §1
# ELF3 = target: T11, ELF3 (Homo sapiens, UniProt P78545 1-371); settings: protein: recombinant; tags: N-terminal GST; dsDNA, one strand shown
# T11 sequence: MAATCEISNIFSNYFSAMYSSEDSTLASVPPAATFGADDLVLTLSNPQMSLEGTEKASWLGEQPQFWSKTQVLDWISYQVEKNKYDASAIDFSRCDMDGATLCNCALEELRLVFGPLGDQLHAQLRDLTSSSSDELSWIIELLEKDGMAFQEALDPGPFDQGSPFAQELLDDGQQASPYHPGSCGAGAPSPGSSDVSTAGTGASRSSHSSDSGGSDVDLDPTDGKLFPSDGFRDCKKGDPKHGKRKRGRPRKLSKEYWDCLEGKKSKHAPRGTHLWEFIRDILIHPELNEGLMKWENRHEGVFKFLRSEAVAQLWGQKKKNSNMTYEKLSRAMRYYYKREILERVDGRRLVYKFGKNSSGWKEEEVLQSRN
# Procedure, shortened: as §1
# CRX = CRX (Homo sapiens, UniProt O43186 1-299); settings: protein: recombinant; tags: N-terminal GST; dsDNA, one strand shown
# Chain of CRX (O43186 whole entry): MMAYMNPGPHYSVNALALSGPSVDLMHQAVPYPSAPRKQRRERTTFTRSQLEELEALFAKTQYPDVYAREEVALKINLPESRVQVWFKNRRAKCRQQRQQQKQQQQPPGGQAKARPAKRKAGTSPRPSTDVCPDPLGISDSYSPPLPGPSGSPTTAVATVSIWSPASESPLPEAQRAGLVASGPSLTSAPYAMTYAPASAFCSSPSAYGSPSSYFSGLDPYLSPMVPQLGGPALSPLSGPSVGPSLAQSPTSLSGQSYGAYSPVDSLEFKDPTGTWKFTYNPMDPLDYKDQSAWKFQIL
# Procedure, shortened: as §1
# ETV1 = ETV1 (Homo sapiens, UniProt P50549 1-477); settings: protein: recombinant; tags: N-terminal GST; dsDNA, one strand shown
# Chain of ETV1 (P50549 whole entry): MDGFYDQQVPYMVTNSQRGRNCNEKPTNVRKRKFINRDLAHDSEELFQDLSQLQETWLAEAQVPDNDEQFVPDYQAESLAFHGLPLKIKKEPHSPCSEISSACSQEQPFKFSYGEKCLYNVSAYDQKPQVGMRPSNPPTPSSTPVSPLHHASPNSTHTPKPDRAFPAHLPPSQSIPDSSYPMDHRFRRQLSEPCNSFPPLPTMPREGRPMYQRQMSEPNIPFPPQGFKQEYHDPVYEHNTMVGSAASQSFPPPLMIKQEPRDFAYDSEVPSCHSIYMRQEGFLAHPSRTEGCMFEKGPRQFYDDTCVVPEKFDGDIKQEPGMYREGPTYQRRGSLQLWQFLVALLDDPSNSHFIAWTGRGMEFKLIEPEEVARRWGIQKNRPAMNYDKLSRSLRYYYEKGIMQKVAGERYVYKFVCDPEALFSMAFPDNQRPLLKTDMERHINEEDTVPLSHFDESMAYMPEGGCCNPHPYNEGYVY
# Procedure, shortened: as §1
sequence,measurement,setting,value
CGATTT,binding signal,FLI1,"1.23 fold enrichment (6-mer frequency, TF over GST control)"
same,binding signal,ELK1,"1.08 fold enrichment (6-mer frequency, TF over GST control)"
same,binding signal,GABPA,"1.08 fold enrichment (6-mer frequency, TF over GST control)"
same,binding signal,ERG,"1.17 fold enrichment (6-mer frequency, TF over GST control)"
same,binding signal,ELF1,"1.09 fold enrichment (6-mer frequency, TF over GST control)"
same,binding signal,EHF,"1.26 fold enrichment (6-mer frequency, TF over GST control)"
same,binding signal,SPI1,"1.09 fold enrichment (6-mer frequency, TF over GST control)"
same,binding signal,SPIB,"1.1 fold enrichment (6-mer frequency, TF over GST control)"
same,binding signal,ELK3,"1.04 fold enrichment (6-mer frequency, TF over GST control)"
same,binding signal,FEV,"1.22 fold enrichment (6-mer frequency, TF over GST control)"
same,binding signal,ETV5,"1.23 fold enrichment (6-mer frequency, TF over GST control)"
same,binding signal,HSF1,"1.38 fold enrichment (6-mer frequency, TF over GST control)"
same,binding signal,SPIC,"1.22 fold enrichment (6-mer frequency, TF over GST control)"
same,binding signal,ELF4,"1.19 fold enrichment (6-mer frequency, TF over GST control)"
same,binding signal,ELK4,"1.14 fold enrichment (6-mer frequency, TF over GST control)"
same,binding signal,ETV2,"1.13 fold enrichment (6-mer frequency, TF over GST control)"
same,binding signal,ELF3,"1.23 fold enrichment (6-mer frequency, TF over GST control)"
same,binding signal,CRX,"1.58 fold enrichment (6-mer frequency, TF over GST control)"
same,binding signal,ETV1,"1.17 fold enrichment (6-mer frequency, TF over GST control)"
